{
  "source": "the supplement of paper PMC3334620",
  "note": "Whole data set: some 33,000 sequences, median “E-score (-0.5 to 0.5)” near -0.011, cut for the highest 2% near 0.28. Many of the other results were omitted from the sample, so the highest values are more common in it than they were.",
  "data": [
    {"target": "T1, Gcr1 (UniProt P07261)", "T1 sequence": "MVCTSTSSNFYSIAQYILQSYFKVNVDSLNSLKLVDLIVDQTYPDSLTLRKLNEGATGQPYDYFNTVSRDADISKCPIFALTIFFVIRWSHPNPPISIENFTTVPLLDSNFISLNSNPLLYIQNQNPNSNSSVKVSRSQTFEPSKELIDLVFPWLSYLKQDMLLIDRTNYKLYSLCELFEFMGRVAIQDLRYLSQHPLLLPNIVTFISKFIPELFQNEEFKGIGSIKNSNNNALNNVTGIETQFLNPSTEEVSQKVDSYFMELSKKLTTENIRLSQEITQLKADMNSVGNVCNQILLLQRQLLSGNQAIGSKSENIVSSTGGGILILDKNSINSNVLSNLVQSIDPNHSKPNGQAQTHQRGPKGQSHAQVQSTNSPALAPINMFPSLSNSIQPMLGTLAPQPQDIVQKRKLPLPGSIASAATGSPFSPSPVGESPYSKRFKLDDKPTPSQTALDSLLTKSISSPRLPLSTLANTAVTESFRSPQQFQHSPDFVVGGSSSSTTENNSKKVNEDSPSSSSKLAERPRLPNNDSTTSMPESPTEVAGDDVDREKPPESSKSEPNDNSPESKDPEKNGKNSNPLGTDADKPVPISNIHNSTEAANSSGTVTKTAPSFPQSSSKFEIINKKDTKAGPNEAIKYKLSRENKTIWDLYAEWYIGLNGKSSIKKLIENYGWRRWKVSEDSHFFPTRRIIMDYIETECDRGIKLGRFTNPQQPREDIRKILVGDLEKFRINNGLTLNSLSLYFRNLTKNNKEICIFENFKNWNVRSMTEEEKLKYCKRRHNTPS", "assay": "PBM E-score (8-mer binding enrichment) (E-score (-0.5 to 0.5)); higher = stronger / more preferred TF binding", "conditions": "protein concentration: 100 nM; construct: GST-full length", "how_it_was_run": "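Full-length yeast transcription factors or their DNA-binding domains, GST-tagged and expressed with PURExpress, were applied at about 100-200 nM to universal all-10-mer Agilent arrays. These arrays had been made double-stranded by primer extension on fresh or once-stripped slides. Detection used fluorescent anti-GST, normalisation used masliner, and E-scores for ungapped eight-base words pooled with reverse complements came from the Universal PBM Analysis Suite.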", "values": [
      {"sequence": "CGGGACCC", "PBM E-score": 0.306},
      {"sequence": "AAGGGCTA", "PBM E-score": -0.138},
      {"sequence": "CGGATCCG", "PBM E-score": 0.212},
      {"sequence": "AGGAGCCG", "PBM E-score": 0.269},
      {"sequence": "CCCCACAG", "PBM E-score": -0.0776},
      {"sequence": "CGATTCCC", "PBM E-score": 0.0331},
      {"sequence": "GGTGCCCA", "PBM E-score": 0.382},
      {"sequence": "GGAGTCCA", "PBM E-score": 0.344},
      {"sequence": "CATACTTA", "PBM E-score": 0.0988},
      {"sequence": "CCAAGCCG", "PBM E-score": -0.0556},
      {"sequence": "ACTTCCTA", "PBM E-score": 0.245},
      {"sequence": "CGCTCCGA", "PBM E-score": -0.0796},
      {"sequence": "CATTCCCC", "PBM E-score": -0.0585},
      {"sequence": "CCACAATC", "PBM E-score": 0.156},
      {"sequence": "CGTTCCTA", "PBM E-score": 0.15},
      {"sequence": "ACGGTATC", "PBM E-score": -0.0774},
      {"sequence": "AAGAAGCT", "PBM E-score": 0.386},
      {"sequence": "CAGGTATA", "PBM E-score": -0.0414},
      {"sequence": "ATGGCTGC", "PBM E-score": 0.168},
      {"sequence": "CAGGCGCG", "PBM E-score": -0.0119},
      {"sequence": "ACCACTAT", "PBM E-score": 0.356},
      {"sequence": "CGGAGTAC", "PBM E-score": -0.243},
      {"sequence": "AGGCACCG", "PBM E-score": 0.04},
      {"sequence": "ATGGCGTG", "PBM E-score": -0.0168},
      {"sequence": "AGCTTCGA", "PBM E-score": 0.0125},
      {"sequence": "CGGATTGA", "PBM E-score": -0.116},
      {"sequence": "GACCATCC", "PBM E-score": -0.0793},
      {"sequence": "CAGGAACC", "PBM E-score": 0.32},
      {"sequence": "CGAATCTA", "PBM E-score": 0.122},
      {"sequence": "CGTCCAGA", "PBM E-score": 0.233},
      {"sequence": "AGGCACCC", "PBM E-score": 0.284},
      {"sequence": "ACTACGGG", "PBM E-score": 0.00638},
      {"sequence": "ACGGCGCT", "PBM E-score": -0.00448},
      {"sequence": "GGGATCCC", "PBM E-score": 0.419},
      {"sequence": "CGGGAAGA", "PBM E-score": 0.0397},
      {"sequence": "AAGGAAGA", "PBM E-score": -0.00011},
      {"sequence": "GAGGAAGC", "PBM E-score": 0.391},
      {"sequence": "GAGTGGAA", "PBM E-score": 0.316},
      {"sequence": "GAGCACCA", "PBM E-score": 0.207},
      {"sequence": "AGGTGCCA", "PBM E-score": 0.191},
      {"sequence": "CCATCCCA", "PBM E-score": -0.053},
      {"sequence": "CCAGGCCG", "PBM E-score": -0.117},
      {"sequence": "GAAGCACA", "PBM E-score": 0.117},
      {"sequence": "TTCCAGAA", "PBM E-score": 0.287},
      {"sequence": "AAGAAGAA", "PBM E-score": 0.303},
      {"sequence": "CGCTGCCC", "PBM E-score": 0.164},
      {"sequence": "CCCCTGTA", "PBM E-score": 0.284},
      {"sequence": "CGAGTGCC", "PBM E-score": -0.132},
      {"sequence": "AAAGCCAA", "PBM E-score": 0.0021},
      {"sequence": "CGAGCTTA", "PBM E-score": -0.185},
      {"sequence": "ATTCCGAA", "PBM E-score": 0.147},
      {"sequence": "TAAGCCAA", "PBM E-score": 0.0672},
      {"sequence": "CACTAACG", "PBM E-score": 0.00491},
      {"sequence": "CGGGATGC", "PBM E-score": 0.332},
      {"sequence": "CCGCACAC", "PBM E-score": -0.0537},
      {"sequence": "CGTGCCGA", "PBM E-score": -0.0978},
      {"sequence": "CACAAGAA", "PBM E-score": 0.275},
      {"sequence": "GCGCCTGA", "PBM E-score": 0.171},
      {"sequence": "CACGCCTC", "PBM E-score": -0.0746},
      {"sequence": "GTGTATAA", "PBM E-score": -0.0442},
      {"sequence": "ATCCAATC", "PBM E-score": 0.13},
      {"sequence": "CTAAAGAC", "PBM E-score": -0.0627},
      {"sequence": "ATTGTGAG", "PBM E-score": -0.17},
      {"sequence": "GAGCGTCA", "PBM E-score": 0.0398},
      {"sequence": "GGGCACGA", "PBM E-score": 0.0341},
      {"sequence": "CGTGCTGA", "PBM E-score": -0.14},
      {"sequence": "ACGGGGGC", "PBM E-score": -0.08},
      {"sequence": "GGACACTA", "PBM E-score": 0.0929},
      {"sequence": "GGATCCAA", "PBM E-score": 0.299},
      {"sequence": "AATCGGGC", "PBM E-score": 0.114},
      {"sequence": "CAAATTGG", "PBM E-score": 0.213},
      {"sequence": "AGCCCGTG", "PBM E-score": -0.0206},
      {"sequence": "AGATTCCG", "PBM E-score": 0.284},
      {"sequence": "ACCTGTAT", "PBM E-score": 0.322},
      {"sequence": "CTTATAAA", "PBM E-score": 0.291},
      {"sequence": "GCTCGAGC", "PBM E-score": 0.321},
      {"sequence": "GACTTCAA", "PBM E-score": -0.0566},
      {"sequence": "CCGCGAGC", "PBM E-score": -0.0368},
      {"sequence": "GGCACTCA", "PBM E-score": -0.189},
      {"sequence": "CGTGGTAG", "PBM E-score": -0.133},
      {"sequence": "AAGTTGCG", "PBM E-score": 0.211},
      {"sequence": "AGGGATCG", "PBM E-score": -0.151},
      {"sequence": "CCGGAAGA", "PBM E-score": 0.043},
      {"sequence": "CCAGCGTA", "PBM E-score": -0.178},
      {"sequence": "CGGGATGA", "PBM E-score": -0.188},
      {"sequence": "CCATCGTA", "PBM E-score": -0.145},
      {"sequence": "ACCAATAA", "PBM E-score": 0.0976},
      {"sequence": "GATGGATA", "PBM E-score": 0.0193},
      {"sequence": "ACCCTAGT", "PBM E-score": -0.0547},
      {"sequence": "AGGGTCGG", "PBM E-score": -0.133},
      {"sequence": "ACAGCACA", "PBM E-score": -0.109},
      {"sequence": "CATTCGGA", "PBM E-score": 0.00656},
      {"sequence": "ACATCCGA", "PBM E-score": -0.104},
      {"sequence": "AAGAAAGG", "PBM E-score": -0.125},
      {"sequence": "AACTGGAG", "PBM E-score": 0.115},
      {"sequence": "ACTGTATC", "PBM E-score": -0.275},
      {"sequence": "GGCATCCC", "PBM E-score": 0.4},
      {"sequence": "AGGAGTCC", "PBM E-score": 0.303},
      {"sequence": "CGCCGACG", "PBM E-score": 0.0121},
      {"sequence": "AACGCTGA", "PBM E-score": -0.0701},
      {"sequence": "GGACGCAC", "PBM E-score": 0.127},
      {"sequence": "CAGGCAGC", "PBM E-score": 0.285},
      {"sequence": "GCACCACC", "PBM E-score": -0.0802},
      {"sequence": "CGGATACG", "PBM E-score": 0.0225},
      {"sequence": "CAGTCCCA", "PBM E-score": 0.0489},
      {"sequence": "GCTCGCGA", "PBM E-score": 0.0716},
      {"sequence": "GGGGAACC", "PBM E-score": 0.161},
      {"sequence": "AACCGGAA", "PBM E-score": 0.2},
      {"sequence": "AAAATAGC", "PBM E-score": 0.272},
      {"sequence": "AGGTTGCC", "PBM E-score": 0.28}
    ]}
  ]
}
